Screening results from PubChem.
MEKK3 PB1 HTS: modulators (inhibitors or enhancers) of MEK5 binding to human MEKK3 PB1 domain; binding response (% of control), % at 10 µM; 1.4% of 290,000 active; AID 1529; bead-based flow cytometry, Alexa488-MEK5 binding to MEKK3; actives lie on both sides; 0 = blocked by unlabeled MEK5, 100 = vehicle; Q99759;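 active = binding response more than 3 SD above or below the average of its plate-row segment, actives on both sides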;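 also: Alexa488 bead fluorescence after subtracting the streptavidin-only scavenger bead signal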
GRK2 inh: human GRK2 inhibition via aptamer displacement. 0.59% of 330,000 active. AID 488847. bead flow cytometry, FAM-aptamer displacement from GRK2. P25098. inhibition of aptamer binding, % at 10 µM;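 active = inhibition of aptamer binding above 40%, roughly 3 SD of noise, on plates passing a quality check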;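 also: median bead fluorescence of bound FAM aptamer so fluorescent compounds give negative values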
MEKK2wt PB1 HTS: raises or lowers MEK5 binding to wildtype human MEKK2 PB1 domain; Q9Y2U5; bead flow cytometry, Alexa488-MEK5 binding to MEKK2 WT; actives lie on both sides; 1.1% of 290,000 active; binding response (% of control), % at 10 µM; in the data active = binding response below about 67% or above about 130%
MEKK2mut PB1 HTS: signal of MEK5 binding to mutant human MEKK2 PB1 domain; AID 1530; 0.35% of 290,000 active; percent response, % at 10 µM; bead flow cytometry, Alexa488-MEK5 binding to MEKK2 mutant; in the data active = percent response above about 24%, passing the limit was not always enough
Beta2AR agonist: human beta-2 adrenergic receptor agonism by FAP; P07550; Am2.2-beta2AR cells, FAP receptor internalization, flow cytometry; response, % (no concentration beside the values); 0.43% of 340,000 active; AID 504454;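 active = response above a set limit, near 3 SD of response in nonfluorescent compounds, cut at about 42% in these data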
Target sequence (P07550 whole entry, looked up): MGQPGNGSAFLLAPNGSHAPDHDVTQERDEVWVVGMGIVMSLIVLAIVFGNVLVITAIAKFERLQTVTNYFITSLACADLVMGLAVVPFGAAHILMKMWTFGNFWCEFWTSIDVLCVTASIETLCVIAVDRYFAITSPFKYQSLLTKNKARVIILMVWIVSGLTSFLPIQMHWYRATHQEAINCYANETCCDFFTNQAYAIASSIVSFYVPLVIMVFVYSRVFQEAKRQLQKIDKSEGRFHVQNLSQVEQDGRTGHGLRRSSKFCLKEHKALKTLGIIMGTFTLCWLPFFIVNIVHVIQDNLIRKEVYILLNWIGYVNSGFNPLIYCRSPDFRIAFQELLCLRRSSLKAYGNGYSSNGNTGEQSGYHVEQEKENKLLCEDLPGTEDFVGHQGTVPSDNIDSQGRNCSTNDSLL
GRK2 inh confirm: human GRK2 inhibition confirmation, cherry pick 1; shares compounds with GRK2 inh; bead-bound GRK2, FAM-aptamer displacement, flow cytometry; aptamer displacement, % at 10 µM; 4% of 2,000 active; AID 504451;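 active = aptamer displacement above 40%, near three times the noise of non-fluorescent compounds, on plates passing quality checks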;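 also: negative values mostly reflect intrinsic compound fluorescence rather than true enhancement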
Aptamer quench: fluorescent aptamer quenching in GRK2 counter-screen dose response | shares compounds with GRK2 inh | Fluorescent RNA aptamer beads, flow cytometry; active compounds read high | fluorescence change (kMESF span), kMESF (concentration not given with the values) | 110 tested, under 10 active;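 active = compounds whose bead fluorescence drops by more than 37 kMESF across the dose range, marking them as dye quenchers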
FAM quench CP1: counter-screen for GRK2 aptamer inhibitors: fluorescent aptamer quenchers; Carboxyfluorescein RNA aptamer on beads, flow cytometry quenching; active compounds read low; AID 504580; 2,000 tested, under 10 active; shares compounds with GRK2 inh; fluorescence response (% of DMSO), % at 10 µM;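 active = compounds that quench the bead-bound fluorescent RNA probe, cutting fluorescence to under half of the solvent control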;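 also: counterscreen run without GRK2 so only probe quenching by compound is measured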
GRK2 confirm 2: confirmation of human GRK2 inhibitors binding RNA aptamer site; shares compounds with GRK2 inh; bead-bound GRK2, FAM-aptamer displacement, flow cytometry; inhibition of aptamer binding, % at 10 µM; 360 tested, under 10 active; AID 504782;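 active = inhibition of aptamer binding above 40%, about triple the noise seen with nonglowing compounds, on plates passing quality control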;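 also: negative values mostly come from compounds that fluoresce themselves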
FAM quench CP2: aptamer fluorescence quenching in GRK2 counter-screen | shares compounds with GRK2 inh | carboxyfluorescein RNA aptamer beads, flow cytometry quenching; active compounds read low | fluorescence response vs DMSO, % at 10 µM | 360 tested, under 10 active | AID 588494;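 active = response vs DMSO under 50%, meaning signal dropped by over half, treated as fluorescence quencher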;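 also: labelled aptamer on streptavidin beads without GRK2 as a quench counter-screen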
Large screens that a line does not name were inactive (follow-up assays come after a bar, where shown). An excerpt weighted towards active compounds, which were near 2.9% of everything screened.

O=C(CCc1ccccc1)NCc1ccccc1	none
O=C(NCc1cccnc1)/C(=C\c1ccc(-c2ccc(Br)cc2)o1)S(=O)(=O)c1ccccc1	none
O=C(CCOc1ccccc1)Nc1ccnn1C1CCN(C(=O)CCC(F)(F)F)CC1	GRK2 inh 98.0 | GRK2 inh confirm inactive | FAM quench CP1 inactive
Cc1nn(CC(=O)NCC(C)c2ccccc2)c(=O)c2cccn12 (configuration not stated)	none
COc1cc(NC(=O)COc2ccc3c(C)cc(=O)oc3c2C)cc(OC)c1OC	none
O=C(Nc1ccncc1)c1cccc2ccccc12	GRK2 inh 49 | GRK2 inh confirm inactive | FAM quench CP1 inactive
COc1ccc(Cc2c(O)nc(SC)n(C(C)=O)c2=O)cc1	GRK2 inh 100 | GRK2 inh confirm inactive | FAM quench CP1 inactive
CC1=C(C(=O)OCc2ccccc2)C(c2cccc(F)c2)NC(=O)N1 (configuration not stated)	GRK2 inh 51 | GRK2 inh confirm inactive | FAM quench CP1 inactive
OCCN(Cc1ccccc1)CC1CC2C=CC1C2 (configuration not stated)	GRK2 inh 46 | GRK2 inh confirm inactive | FAM quench CP1 inactive
O=C(NCc1cccc(OC(F)(F)F)c1)C1CCC(=O)N(Cc2cccc(F)c2)C1 (configuration not stated)	none
CCN(CC)CCNC(=O)c1cn(CC)c2cc(N3CCN(C)CC3)c(F)cc2c1=O	none
Cc1cccc(-n2ccnc2CN2CCC(CO)(Cc3ccccc3)CC2)c1	none
O=C(c1ccco1)N(CCCN1CCOCC1)c1nc(-c2ccc(Cl)cc2)cs1	none | GRK2 inh confirm inactive | FAM quench CP1 inactive
CN(C)S(=O)(=O)c1cccc(COc2ncnc3c(Cl)cc(Cl)cc23)c1	GRK2 inh 90.0 | GRK2 inh confirm inactive | FAM quench CP1 inactive
CCCN(CCC)S(=O)(=O)c1ccc(N2CCCC2=O)c([N+](=O)[O-])c1	none
COc1ccc(N2CCN(C(CNS(=O)(=O)c3ccccc3)c3ccccc3)CC2)cc1 (configuration not stated)	GRK2 inh 47 | GRK2 inh confirm inactive | Aptamer quench inactive | FAM quench CP1 inactive
COCCNC(=O)C/C(C)=N/NC(=O)C(=O)NC1CCCCC1	GRK2 inh 57 | GRK2 inh confirm 86 | Aptamer quench inactive | FAM quench CP1 inactive
COc1cccc(NC(=O)COc2ccc(C(=O)N3CCN(C)CC3)cc2)c1	none
C=C(C)C(=O)Nc1cccc(C2=NOC3(C2)C[C@@H](C(N)=O)N(C(=O)/C=C/CC)C3)c1 (some centres not stated)	GRK2 inh 61 | GRK2 inh confirm 41 | Aptamer quench inactive | FAM quench CP1 inactive
Cc1ccc(NC(=O)c2ccc(NCCN)c([N+](=O)[O-])c2)cc1	none
C[C@H](NC(=O)c1[nH]cnc1C(=O)Nc1cccc(Cl)c1)c1ccccc1	none (no result: MEKK3 PB1 HTS, MEKK2wt PB1 HTS, MEKK2mut PB1 HTS) | GRK2 inh confirm inactive | FAM quench CP1 inactive
Cc1ccnn1CCC(=O)N1CCCC(CCC(=O)NCc2ccccc2F)C1 (configuration not stated)	none | GRK2 inh confirm inactive | FAM quench CP1 inactive
CCCC(c1nnnn1C(C)(C)C)N1CCN(C(=O)c2ccco2)CC1 (configuration not stated)	none
CCOc1ccc(C(=O)c2nc3c(n2O)CCCC3)cc1	none | GRK2 inh confirm inactive | FAM quench CP1 inactive
COc1cc(CCC(=O)Nc2ccc(Cl)c(C(F)(F)F)c2)cc(OC)c1OC	none
Cc1cccc(NC(=O)CSc2nc(C)c(Cc3ccccc3)c(=O)[nH]2)c1	none (no result: MEKK3 PB1 HTS, MEKK2wt PB1 HTS, MEKK2mut PB1 HTS)
Cc1nc2cc(NC(=O)c3ccco3)ccc2n1C	none
COCCN1C=C2C(=O)C(C)(OC(=O)CCC(=O)OC)C(=O)C(Br)=C2C=C1c1ccc(OC)cc1 (configuration not stated)	none
OCCOCCN1CCN(C2=Nc3ccccc3Sc3ccccc32)CC1	none
Cc1c(C(=O)N2CCCCC2)c(S(=O)(=O)Nc2ccc(F)cc2F)c(C)n1C	none
O=C(O)c1cccc(N2C(=O)c3ccc(Oc4ccc(Cl)cc4)cc3C2=O)c1	none
CCCN1CCN(CCCNC(=O)C(CC)n2nc(C)c3sc4ccccc4c3c2=O)CC1 (configuration not stated)	GRK2 inh 62 | GRK2 inh confirm inactive | FAM quench CP1 inactive
Cc1ccc(NC(=O)c2noc3c2CCCCC3)cc1C	GRK2 inh 100.0 (no result: MEKK3 PB1 HTS, MEKK2wt PB1 HTS, MEKK2mut PB1 HTS) | GRK2 inh confirm inactive | FAM quench CP1 inactive
O=c1ccc2cc(S(=O)(=O)N3CCOCC3)ccc2o1	GRK2 inh 56 | GRK2 inh confirm inactive | FAM quench CP1 inactive
CC(NS(=O)(=O)c1ccc2c(c1)CC(C)N2C(=O)C1CC1)c1ccccc1 (configuration not stated)	none
CCOC(=O)C1CCN(CC(=O)Nc2c(C(=O)OC)[nH]c3cccc(C)c23)CC1	GRK2 inh 54 | GRK2 inh confirm inactive | FAM quench CP1 inactive
CN(C)/C=C/C=C1C(=O)CCCC1=O	GRK2 inh 42 | GRK2 inh confirm inactive | FAM quench CP1 inactive
COc1ccc(Cl)cc1C(=O)NNC(=S)NC(=O)c1cc(-c2ccccc2)nc2ccccc12	GRK2 inh 43 (no result: MEKK3 PB1 HTS, MEKK2wt PB1 HTS, MEKK2mut PB1 HTS) | GRK2 inh confirm inactive | FAM quench CP1 inactive
CC(C)Cn1c(CN2CCN(C)C(CCO)C2)nc2ccccc21 (configuration not stated)	none
CCSc1ccccc1C(=O)NCCCn1ccnc1	none
c1ccc2c(c1)CSc1ccccc1N2	GRK2 inh 97 (no result: MEKK3 PB1 HTS, MEKK2wt PB1 HTS, MEKK2mut PB1 HTS) | GRK2 inh confirm inactive | FAM quench CP1 inactive
CC1(C)CC(=O)C(C#N)=C(NCCCO)C1	none
Cc1cccc(-c2nc(NCCCN3CCOCC3)c3ccccc3n2)c1	none
O=C(NCc1cccnc1)c1cccc(NC(=O)c2ccco2)c1	none (no result: MEKK3 PB1 HTS, MEKK2wt PB1 HTS, MEKK2mut PB1 HTS) | GRK2 inh confirm inactive | FAM quench CP1 inactive
CC(C)(C)OC(=O)N1C[C@H](O)C[C@H]1C(=O)OCC(=O)c1ccc([N+](=O)[O-])cc1	none
Cc1[nH]c2ccccc2c1C(=O)COC(=O)Cn1c(C)nc2ccccc21	none (no result: GRK2 inh)
